Hits are enriched below; roughly 9.3% of the tested compounds scored in any of these assays.
HCV inhibitor: HCV inhibition. Huh7.5.1 HCVcc-Cre infection, luciferase reporter, 44 h. Potency, µM (top dose mostly 41.8 µM), without a hit: top-dose activity change, negative = inhibition, most hits filed as inhibitors. 340,000 tested, 3.4% active. AID 651820; further: potency means the concentration at half of the fitted maximal effect
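Infectious HCV cell culture screen: compound-treated cells (1,000/well, pre-plated 4 h) are infected with HCVcc-Cre at roughly 0.5 moi and grown 44 h. Infection is quantified by luciferase signal after 15 min substrate incubation at room temperature.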
HCMV antiviral: blocks human cytomegalovirus replication | activity change, negative = inhibition, % at 57.5 µM | 410,000 tested, 4.5% active | HFF cells, HCMV-luciferase reporter, 72 h; stronger effect = lower value; in the data active means activity change below about -60%; inconclusive means no clear call, values can overlap the other calls; inactive means above about -39%
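Two compound doses tested in HFFs infected with HCMV-luciferase, MOI 1 PFU/cell, 72 h at 37C. Lysate luminescence read with OneGlo; data normalized against buffer-only and 10uM Salinomycin inhibitor controls.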
VACV mCherry inh: vaccinia inhibition (mCherry reporter). Vaccinia virus mCherry reporter infection, fluorescence. Potency, µM (titrated, usually from 36.5 µM), for the others: top-dose activity change, negative = inhibition, hits mostly inhibitors. 310,000 tested, 0.63% active; calls by dose curve; tested in A549 cells; further: potency means the concentration at half of the fitted maximal effect; nearly all actives have a fitted effect of over 35% in size
FMDV inh: blocks foot and mouth disease virus | FMDV antiviral cell-based qHTS | Potency, µM (doses to about 57.9 µM), for the others: at the highest dose activity change, negative = inhibition, actives largely listed as inhibitors | 410,000 tested, 1.2% active; calls by dose curve; tested in HEK293T cells; further: read-out not given here; potency means the concentration at half of the fitted maximal effect; nearly all actives have a fitted effect of over 45% in size
Vaccinia Venus: inhibitors of vaccinia virus (Venus reporter) | 330,000 tested, 0.46% active | Potency, µM (series often up to 36.5 µM), inactives show top-dose activity change, negative = inhibition, usual class: inhibitors | Vaccinia virus Venus reporter expression, fluorescence; calls by dose curve; tested in A549 cells; further: potency means the concentration at half of the fitted maximal effect; nearly all actives have a fitted effect of over 30% in size
Sm TGR inh: blocks Schistosoma mansoni thioredoxin glutathione reductase; purified TGR, DTNB reduction, TNB absorbance 405 nm; 360,000 tested, 3% active; AID 485364; Potency, µM (highest dose often 114 µM), for the others: top-dose activity change, negative = inhibition, hits mostly inhibitors; further: potency means the concentration at half of the fitted maximal effect; nearly all actives have a fitted effect of over 60% in size
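First, TGR (20 nM dispensed) and NADPH were mixed with compound. Second, a 15 min room-temperature incubation followed. Third, further NADPH and then DTNB were added to start the reaction. Finally, TNB absorbance was monitored kinetically.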
The depositor's hits bear a star; i = inactive; u = inconclusive; x = not tested or not shown; [ ] = remark or other dose. Unless noted, the call rests on the fitted dose curve; in most records, active means well fitted curve in the direction sought with a large enough effect; inconclusive means small, poorly fitted or top-dose-only effect, or another doubt; inactive means no such curve, though single readings can be large; an effect the other way counts as inactive or inconclusive. On the % scale 0 is the no-effect control and ±100 the full control effect.

SMILES | HCV inhibitor | HCMV antiviral | VACV mCherry inh | FMDV inh | Vaccinia Venus | Sm TGR inh
NNC(=O)c1[nH]c2ccc(Cl)cc2c1-c1ccccc1 | -12% | -97* | -27% | -5% | u | -1%
CCCCNC(=S)N(C)/N=C/c1ccccc1F | -29% | 40 | -15% | 2% | -16% | 6%
Cc1c(C(C)NC(=O)c2ccc3nc(Cc4ccccc4F)oc3c2)cnn1C (configuration not stated) | -28% | 0 | x | 2% | x | 8%
O=C(CSc1nnc(-c2cccc(F)c2)o1)N1CCOCC1 | 12% | 9 | 0% | 22% | -3% | 18%
CSc1nc(N)nc(SCCS(=O)(=O)c2ccc(Cl)cc2)c1C#N | 10µM* | -32 | 2.5µM* | u | 5.6µM* | -6%
CCC(C)Sc1ccc([C@@H]2[C@@H]3C(=O)N(CC)C(=O)[C@@H]3[C@]3(C(=O)OC)CCCCN23)cc1 (some centres not stated) | -9% | -5 | -12% | u | u | x
CC(C)COc1ccc(C(=O)N(CC(=O)Nc2ccccc2C(F)(F)F)Cc2ccco2)cc1 | u | -18 | -17% | -28% | 0% | -4%
CC[n+]1c(-c2ccc(C)cc2)csc1Nc1c(C)n(C)n(-c2ccccc2)c1=O | u | -88* | -24% | 32µM* | -27% | -1%
O=C(OCCOc1ccccc1)c1cccc(S(=O)(=O)N2CCOCC2)c1 | 1% | 18 | -15% | -11% | -8% | -2%
COc1ccc(-n2nc3ccc(NC(=O)COc4ccc(C)c(C)c4)cc3n2)cc1 | x | 5 | 8% | -6% | -3% | 7%
COc1cccc(NC(=S)N(CCCN2CCCC2)Cc2cccn2Cc2ccc(Cl)cc2)c1 | u | -34 | -25% | -22% | -16% | 3%
COc1ccccc1CNC(=O)C(=O)NCC(c1ccco1)S(=O)(=O)c1ccc(C)cc1 (configuration not stated) | x | -12 | -19% | u | -26% | -26%
CS(=O)(=O)c1ccc2nc(N)sc2c1 | 6% | 48 | -13% | 12% | -7% | 8%
O=C1CN(C(=O)c2ccccc2)C(c2ccc(F)cc2)c2cc(Br)ccc2N1 (configuration not stated) | -16% | -11 | -26% | -6% | -20% | 0%
CN(Cc1ccccc1)C(=O)c1cccc(NC(=O)Cc2ccc(NC(=O)C3CCN(C(=O)C4CCCC4)CC3)cc2)c1 | u | -14 | -30% | u | -24% | x
COc1ccc(C(C)=O)cc1CN1C(=O)C(C)ON=C1c1ccccn1 (configuration not stated) | x | 42 | i | -6% | 8% | x
COc1ccccc1NC(=O)C(=O)N/N=C/c1ccc([N+](=O)[O-])s1 | -16% | -27 | x | -19% | x | x
O=C1CC(Sc2nnnn2C2CCCCC2)C(=O)N1c1ccccc1 (configuration not stated) | u | -69* | -14% | x | -16% | 3.2µM*
COc1ccc2c(c1)c1ccc3c(c1n2C)C(=O)C=CC3=O | u | 2 | -20% | 28µM* | -16% | 1.3µM*
Cc1ccc(C)c(-c2nnc(NC(=O)c3ccc4c(c3)OCCO4)o2)c1 | x | u | -4%[7.34 µM] | -21% | -3%[7.34 µM] | 3%
COc1ccc(-c2csc3ncnc(N4CCN(S(=O)(=O)c5ccc(Cl)s5)CC4)c23)cc1 | 10µM* | -66* | u | -27% | -21% | -6%
CCOc1ccc(C2C(C(=O)c3ccco3)=C(O)C(=O)N2CCN2CCOCC2)cc1OCC (configuration not stated) | 3% | 15 | 7%[7.34 µM] | 8% | 3%[7.34 µM] | u
O=C(O)CC(C(=O)O)N1C(=O)/C(=C/C=C/c2ccco2)SC1=S (configuration not stated) | 0% | u | x | -17% | x | 5µM*
O=[N+]([O-])c1cccc(-c2ccc(C(=S)N3CCOCC3)o2)c1 | -30% | 37 | -16% | 4% | 1% | x
COc1ccc(N/N=C/c2c(C(=O)O)ccc3ccccc23)cc1 | u | -100* | x | 5% | x | u
SMILES | HCV inhibitor | HCMV antiviral | VACV mCherry inh | FMDV inh | Vaccinia Venus | Sm TGR inh
CC(C)c1ccc(OCCCN2CCC(C(O)(c3ccccc3)c3ccccc3)CC2)cc1 | x | -99* | x | x | x | x
COc1cc2ccccc2cc1C(=O)Nc1ccc(N2CCN(C(=O)C(C)C)CC2)cc1 | 10µM* | -4 | x | u | x | -1%
Cc1cc(C(=O)CSc2nc3ccccc3n2CCC#N)c(C)n1Cc1cccs1 | u | -4 | x | -10% | x | -15%
OC[C@@H]1CN(CCc2ccccc2)C[C@H](n2cnc3c(NCc4ccc(F)cc4)ncnc32)O1 | x | -66* | -29% | 0% | -21% | x
CCCSC(=S)c1c(C)[nH]n(-c2ccccc2)c1=O | u | -79* | -16% | 4% | u | u
O=C(Cn1c(=O)n(-c2ccc(F)cc2)c(=O)c2sccc21)N1CCCC1 | -19% | -8 | x | 0% | x | 9%
Cc1cc2n(n1)SC(Nc1cccc3ccccc13)N2 (configuration not stated) | 9% | -12 | x | 0% | x | u
COc1ccc([N+](=O)[O-])cc1/C=N/NC(=O)Cc1ccccc1 | u | u | x | -10% | x | x
Cc1nnsc1C(=O)NNc1ccc(C(C)(C)C)cc1 | -15% | 27 | -10% | -8% | -1% | 35µM*
Cc1ccc(C)c(CN2C(=O)c3ccccc3S(=O)(=O)c3ccc(C(=O)N4CCN(c5ccccn5)CC4)cc32)c1 | x | -71* | -6% | -4% | -12% | -3%
CCOc1ccc(S(=O)(=O)NCCc2csc3nc(-c4ccc(F)cc4)nn23)cc1 | x | -16 | u | -10% | -26% | 6%
COc1ccc(Nc2nc(N3CCN(S(=O)(=O)N(C)C)CC3)nc3ccccc23)cc1 | 11µM* | -85* | x | -17% | x | 2%
CN(Cc1ccccc1)C(=O)c1cccc(NC(=O)Cc2ccc(NC(=O)C3CCCN(C(=O)C4CCCCC4)C3)cc2)c1 (configuration not stated) | 7.9µM* | 6 | 0% | -14% | -23% | x
O=C1C=C(c2cccc3c2sc2ccccc23)C[C@@H](c2ccc(Cl)cc2)C1 | 1% | 3 | -11% | -22% | -28% | -14%
CCOc1cc(CNCCO)cc(Br)c1OCc1ccccc1Cl | 8.9µM* | -3 | -9%[1.46 µM] | 13µM* | 10µM* | -3%
CCN(C(=O)COC(=O)/C=C/c1ccco1)c1c(N)n(Cc2ccccc2)c(=O)[nH]c1=O | u | 10 | x | -22% | x | 20µM*
O=C(Cn1nnc(-c2ccc(Cl)cc2)n1)NC1CCN(Cc2ccccc2)CC1 | u | 33 | -12% | -13% | -5% | 4%
Cc1cc(C)nc(NN=CC2=C(N3CCOCC3)/C(=C/c3ccc(Cl)cc3)CC2)n1 | u | -32 | u | 27% | -5% | x
COc1ccc(NC(=O)N2CC[C@@]3(CCCN(C(=O)c4cc(C(F)(F)F)cc(C(F)(F)F)c4)C3)C2)cc1 | x | x | x | -8% | x | x
Cc1ccc(-c2c(C(=O)NC(C)C)oc(=O)c3ccccc23)cc1 | 0% | u | -4% | -6% | -10% | -6%
